“And” between values parts separate entries of the source, which are not always exact repeats. Equal values may be shown once. The campaign covered roughly 5,500 compounds. About 2,000 (36%) were called active. About 18% were inconclusive and are not listed. Rule as the data show it: active = normalized growth mostly below about 0.91 (no sharp cut-off); inconclusive = no clear call, values can overlap the other calls; inactive = mostly above about 0.92. This is one part of the list.
Assay: chemical genetic growth profiling, strain panel (AID 1159580);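 also: tested at 20 µM; growth read once vehicle control cultures reached saturation at 30 °C; 1 = growth at the plate median or of vehicle wells; lower values mean less growth of the strain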
Details: S. cerevisiae deletion strains, growth OD

Measured: normalized growth

CCC(=O)OCC(=O)C1(OC(=O)CC)C(C)CC2C3CCC4=CC(=O)C=CC4(C)C3(Cl)C(O)CC21C (stereo unspecified)
inactive: locus YAL021C, strain ccr4, active compounds read low 0.99 | locus YAL026C, strain drs2, active compounds read low 1 | locus YAL030W, strain snc1, active compounds read low 0.999 | locus YBL061C, strain skt5, active compounds read low 0.98 | locus YBR009C, strain hhf1, active compounds read low 0.996 | locus YBR021W, strain FUR4, active compounds read low 1.04 | locus YBR023C, strain chs3, active compounds read low 0.979 | locus YBR171W, strain sec66, active compounds read low 0.963 | locus YBR229C, strain ROT2, active compounds read low 1.02 | locus YBR231C, strain swc5, active compounds read low 0.972 | locus YBR279W, strain paf1, active compounds read low 0.99 | locus YCL011C, strain gbp2, active compounds read low 1 | locus YCL016C, strain dcc1, active compounds read low 1.01 | locus YCL029C, strain bik1, active compounds read low 0.993 | locus YCL061C, strain MRC1, active compounds read low 0.991 | locus YCL069W, strain vba3, active compounds read low 0.977 | locus YCR088W, strain abp1, active compounds read low 0.993 | locus YDL005C, strain med2, active compounds read low 0.97 | locus YDL035C, strain GPR1, active compounds read low 1.03 | locus YDL040C, strain nat1, active compounds read low 0.973 | locus YDL074C, strain BRE1, active compounds read low 1.03 | locus YDL101C, strain DUN1, active compounds read low 1.01 | locus YDL185W, strain tfp1, active compounds read low 0.998 | locus YDL192W, strain arf1, active compounds read low 0.997 | locus YDR001C, strain nth1, active compounds read low 0.989 | locus YDR069C, strain doa4, active compounds read low 0.959 | locus YDR101C, strain arx1, active compounds read low 0.969 | locus YDR137W, strain rgp1, active compounds read low 0.932 | locus YDR150W, strain NUM1, active compounds read low 1.01 | locus YDR159W, strain sac3, active compounds read low 0.959 | locus YDR162C, strain NBP2, active compounds read low 1.04 | locus YDR195W, strain ref2 0.975 | locus YDR297W, strain sur2, active compounds read low 0.979 | locus YDR318W, strain mcm21, active compounds read low 0.993 | locus YDR334W, strain swr1, active compounds read low 0.991 | locus YDR335W, strain msn5, active compounds read low 0.966 | locus YDR388W, active compounds read low 0.99 | locus YDR392W, strain spt3, active compounds read low 1.03 | locus YDR502C, strain sam2, active compounds read low 0.994 | locus YEL003W, strain gim4, active compounds read low 0.973 | locus YEL037C, strain rad23, active compounds read low 0.975 | locus YEL061C, strain CIN8 (second series), active compounds read low 0.975 | locus YEL061C, strain CIN8, active compounds read low 1.01 | locus YER015W, strain faa2, active compounds read low 0.986 | locus YER016W, strain bim1, active compounds read low 0.996 | locus YER110C, active compounds read low 0.984 | locus YER111C, strain swi4, active compounds read low 0.967 | locus YER155C, strain BEM2 (second series), active compounds read low 0.995 | locus YER155C, strain BEM2, active compounds read low 1.01 | locus YER167W, strain BCK2, active compounds read low 1.02 | locus YFR010W, strain ubp6, active compounds read low 0.957 | locus YGL078C, strain dbp3, active compounds read low 0.99 | locus YGL086W, strain mad1, active compounds read low 0.989 | locus YGL167C, strain pmr1, active compounds read low 0.948 | locus YGL173C, strain kem1, active compounds read low 0.952 | locus YGL227W, strain vid30, active compounds read low 0.983 | locus YGL240W, strain doc1, active compounds read low 0.974 | locus YGL248W, strain PDE1, active compounds read low 1.02 | locus YGL253W, strain hxk2, active compounds read low 0.926 | locus YGR135W, strain pre9, active compounds read low 1 | locus YGR229C, strain SMI1, active compounds read low 1.03 | locus YGR252W, strain gcn5, active compounds read low 1.02 | locus YHR013C, strain ard1, active compounds read low 0.987 | locus YHR027C, strain rpn1, active compounds read low 0.999 | locus YHR030C, strain SLT2, active compounds read low 1.01 and 1.11 | locus YHR079C, strain IRE1 (second series), active compounds read low 0.985 | locus YHR079C, strain IRE1, active compounds read low 1.05 | locus YHR094C, strain hxt1, active compounds read low 0.989 | locus YHR129C, strain ARP1, active compounds read low 1.02 | locus YHR142W, strain chs7, active compounds read low 0.913 | locus YHR200W, strain rpn10, active compounds read low 0.99 | locus YIL066C, strain RNR3, active compounds read low 1.03 | locus YIL073C, strain SPO22, active compounds read low 1.01 | locus YIL125W, strain kgd1, active compounds read low 0.99 | locus YIR030C, strain dcg1, active compounds read low 0.984 | locus YJL092W, strain hpr5, active compounds read low 0.978 | locus YJL095W, strain BCK1 (second series), active compounds read low 0.982 | locus YJL095W, strain BCK1, active compounds read low 1.02 and 1.04 | locus YJL115W, strain asf1, active compounds read low 0.973 | locus YJL129C, strain trk1, active compounds read low 0.922 | locus YJL134W, strain LCB3, active compounds read low 1.01 | locus YJL154C, strain vps35, active compounds read low 0.965 | locus YJL164C, strain tpk1, active compounds read low 1.01 | locus YJL166W, strain qcr8, active compounds read low 0.947 | locus YJL168C, strain set2, active compounds read low 0.991 | locus YJL187C, strain SWE1 (second series), active compounds read low 1

From PubChem BioAssay AID1159580 (chemical genetic matrix, 2015)
